Test results: PubChem BioAssay
Results with a measured potency or affinity are listed apart. Records with an inconclusive call do not appear. Calls of active or inactive are those of the source.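 The calls were made as follows, unless noted: active = a dose-response fit showing signal loss, with half-maximal concentration no higher than twice the top tested dose; inconclusive = flat fit between 30% and 70% signal loss, or poor fit; inactive = the rest.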

Key:
[1] = fungal growth arrest, C. neoformans – Alamar Blue, cherry-picks, dose response (AID 686998;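 active = falling signal with fitted half-maximal potency no higher than twice the top valid tested dose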)
[2] = viability loss in HepG2 hepatoma cells – cell-based, cherry-picks, set 2, cytotoxicity control, dose response (AID 687002)
[3] = viability loss in HeLa cells – cell-based, ATP luminescence, cherry-pick samples, cytotoxicity control, dose response (AID 687004;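 active = a fitted half-maximal concentration no higher than twice the top valid tested dose, with signal falling as cells die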;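 also: 0% = neutral control median and -100% = staurosporine 10 µM control median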)
[4] = RMG-1 ovarian cancer cell viability loss – cherry-pick, dose response (AID 687029;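 active = signal drop whose fitted half-maximal concentration is at most twice the top valid dose, in every test run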;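 also: cells exposed to compound for 96 hours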)
[5] = IOSE-T80 viability loss, PAX8-independent line – cell-based, cherry-pick, selectivity assay for PAX8 inhibitor project, dose response (AID 687032;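 active = fitted half-maximal concentration for viability loss no higher than twice the top valid dose, in every repeat run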;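 also: cells exposed to compound for 96 h before reading; 0% = neutral control wells and -100% = 2 µM mitoxantrone kill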)
[6] = CMV-driven luciferase expression suppression in HEK293 – cell-based, luminescence, dry powder, counter-screen for Pax8 inhibitor project, dose response (AID 743020;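 active = signal-lowering compounds whose fitted half-maximal concentration is at or below twice the top tested dose in every run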;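 also: HEK293 cells stably expressing the CMV luciferase reporter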)
[7] = general cell-killing toxicity readout – plate reader, dry powder samples, cytotoxicity control for PAX8 inhibitor project, dose response (AID 743021; call rule not given here)
[8] = IGROV1 cell killing – plate reader, dry powder samples, PAX8 inhibitor project, dose response (AID 743043; call rule not given here;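 also: more negative means fewer viable cells or more cytotoxicity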)
[9] = OVCAR-3 cell viability loss – plate reader, dry powder samples, PAX8 inhibitor project, dose response (AID 743044; call rule not given here); conditions: max activity: at 35 µM, active compounds read low unless noted
[10] = toxicity toward immortalized ovarian surface epithelium – cell-based, plate reader, dry powder samples, cytotoxicity control for PAX8 inhibitor project, dose response (AID 743045; call rule not given here;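 also: 0% = neutral control median and -100% = positive control median; more negative values mean more cell killing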)
[11] = OVCAR8 cell viability loss – plate reader, dry powder samples, PAX8 project, dose response (AID 743197; call rule not given here)
[12] = C. neoformans lysis by adenylate kinase leakage – AK release luminescence, cherry-picks, dose response (AID 687000;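 active = fitted dose curve reaches 40% lysis signal rise at or below the highest valid concentration tested for that sample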;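 also: luminescent detection of adenylate kinase leaking from lysed yeast; 0% = median neutral control signal and 100% = double that signal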)

Measured: max activity

Cc1noc(C)c1NC(=O)N(C)C[C@H]1OCCCC[C@H](C)Oc2ccc(NC(=O)NC(C)C)cc2C(=O)N([C@@H](C)CO)C[C@@H]1C
inactive: [1] | [2] | [3]

C[C@H]1CN([C@@H](C)CO)C(=O)c2cccc(NS(=O)(=O)c3ccc(Cl)cc3)c2O[C@@H]1CN(C)CC1CC1
inactive: [1] | [2] | [3]

Cc1noc(C)c1NC(=O)Nc1ccc2c(c1)C(=O)N([C@@H](C)CO)C[C@H](C)[C@H](CN(C)S(=O)(=O)c1ccc(Cl)cc1)O2
inactive: [1] | [2] | [3]

CC(C)NC(=O)Nc1ccc2c(c1)CC(=O)N([C@@H](C)CO)C[C@@H](C)[C@H](CN(C)C(=O)Nc1ccc3c(c1)OCO3)O2
inactive: [1] | [2] | [3]

N#Cc1ccc(C23CC4(C2)[C@H](CN(Cc2ccc(C(F)(F)F)cc2)[C@@H]4c2ccccc2)C3c2ccc(C(F)(F)F)cc2)cc1 (some centres not stated)
inactive: [1] | [2] | [3]

CC(C)CC#Cc1cnc2c(c1)C(=O)N([C@H](C)CO)C[C@H](C)[C@@H](CN(C)Cc1cccc(F)c1)O2
inactive: [1] | [2] | [3]

C[C@H]1CN([C@@H](C)CO)C(=O)Cc2cc(NS(C)(=O)=O)ccc2O[C@@H]1CN(C)Cc1ccc(Cl)c(Cl)c1
inactive: [1] | [2] | [3]

C[C@H](CO)N1C[C@H](C)[C@@H](CN(C)Cc2ccc(-c3ccccc3)cc2)Oc2ccc(NC(=O)Nc3ccc(C(F)(F)F)cc3)cc2C1=O
inactive: [1] | [2] | [3]

CCCC(=O)Nc1ccc2c(c1)C(=O)N(C)C[C@H](OC)[C@@H](C)CN(C(=O)c1cccnc1)[C@@H](C)CO2
inactive: [1] | [2] | [3]

O=C(NCCN1CCCCC1)[C@@H]1N[C@@H]2c3ccc(-c4ccncc4)c(=O)n3C[C@@H]2[C@H]1CO
inactive: [1] | [2] | [3]

COCC(=O)N(C)C[C@H]1Oc2ncc(-c3ccccc3F)cc2C(=O)N([C@@H](C)CO)C[C@H]1C
inactive: [1] | [2] | [3]

CC(C)NC(=O)Nc1ccc2c(c1)C(=O)N([C@@H](C)CO)C[C@@H](C)[C@H](CN(C)C(=O)c1ccncc1)OCCCC[C@H](C)O2
inactive: [1] | [2] | [3]

Cc1cccc(C)c1NC(=O)CN(C)C(=O)C1CCCCC1
inactive: [1] | [2] | [3]

COC(=O)C1=C(C)N(Cc2ccccc2)C(=S)N[C@H]1c1ccc(Br)cc1
inactive: [1] | [2] | [3]

Cc1noc(C)c1NC(=O)Nc1ccc2c(c1)C(=O)N([C@@H](C)CO)C[C@H](C)[C@H](CN(C)CC1CCCCC1)O2
inactive: [1] | [2] | [3]

C[C@H](CO)N1C[C@H](C)[C@@H](CN(C)C(=O)c2ccncc2)OCCCC[C@H](C)Oc2ccc(NC(=O)Cc3ccccc3)cc2C1=O
inactive: [1] | [2] | [3]

O=C(NC1CCCCC1)N[C@H]1C=C[C@@H](CC(=O)N2CCOCC2)O[C@@H]1CO
inactive: [1] | [2] | [3]

CCC(=O)N(C)C[C@@H]1Oc2cc(C#CC(C)(C)O)ccc2S(=O)(=O)N([C@H](C)CO)C[C@H]1C
inactive: [1] | [2] | [3]

Cc1ccc(NC(=O)N2CCCC2C(=O)Nc2c(C)cc(C)cc2C)cc1 (configuration not stated)
inactive: [1] | [2] | [3]

C[C@@H]1CN([C@H](C)CO)S(=O)(=O)c2ccc(C#C[C@@H](C)O)cc2O[C@@H]1CN(C)Cc1ccncc1
inactive: [1] | [2] | [3]

CC(C)NC(=O)N[C@H]1CC[C@@H](CCNC(=O)C2CC2)O[C@H]1CO
inactive: [1] | [2] | [3]

CCN(Cc1ccccc1)C(=O)COc1ccccc1
inactive: [1] | [2] | [3]

C[C@H]1CN([C@@H](C)CO)C(=O)Cc2cc(N(C)C)ccc2O[C@@H]1CN(C)C(=O)Nc1ccc(C(F)(F)F)cc1
inactive: [1] | [2] | [3]

CNC[C@@H]1OCCCC[C@@H](C)Oc2ccc(NS(=O)(=O)c3ccc(Cl)cc3)cc2C(=O)N([C@H](C)CO)C[C@H]1C
inactive: [1] | [2] | [3]

Cc1cccc(-c2ccc([C@H]3[C@H](CO)N4CCCCN(C(=O)c5ccc6c(c5)OCO6)C[C@@H]34)cc2)c1
inactive: [1] | [2] | [3]

Cc1noc(C)c1S(=O)(=O)Nc1ccc2c(c1)C(=O)N([C@@H](C)CO)C[C@@H](C)[C@@H](CN(C)Cc1ccccc1)OCCCC[C@H](C)O2
inactive: [1] | [2] | [3]

O=C(NC(=S)Nc1cccc(F)c1)c1cccc([N+](=O)[O-])c1
inactive: [1] | [2] | [3]

COCCNC(=O)C[C@@H]1C[C@H]2c3cc(NC(=O)C4CCOCC4)ccc3O[C@H]2[C@H](CO)O1
inactive: [1] | [2] | [3]

CCCNC(C)C(=O)Nc1ccccc1C (configuration not stated)
inactive: [1] | [2] | [3]

C[C@@H]1CCCCO[C@H](CN(C)S(=O)(=O)c2cccs2)[C@@H](C)CN([C@@H](C)CO)C(=O)c2cc(NC(=O)CCC(F)(F)F)ccc2O1
inactive: [1] | [2] | [3]

COCCN1C(=S)N[C@@H](c2ccccc2)C(C(=O)OC)=C1C
inactive: [1] | [2] | [3]

O=C(Cc1ccccc1)N[C@H]1C=C[C@@H](CC(=O)N2CCOCC2)O[C@@H]1CO
inactive: [1] | [2] | [3]

Cc1ccccc1NC(=O)C(=O)NCCCN1CCCC1=O
inactive: [1] | [2] | [3]

COc1cccc(S(=O)(=O)N(C)C[C@@H]2OCc3ccccc3-c3ccccc3C(=O)N([C@@H](C)CO)C[C@@H]2C)c1
inactive: [4] | [5] | [6] | [7] | [8] | [9] -40.1% [at 8 µM, active compounds read low] | [10] | [11]

O=C(CCN1CCCCC1)NCC[C@@H]1CC[C@H](NC(=O)c2ccc(F)cc2)[C@@H](CO)O1
inactive: [12] | [2] | [3]

CNC[C@@H]1Oc2ccc(NS(=O)(=O)c3ccc(Cl)cc3)cc2C(=O)N([C@H](C)CO)C[C@H]1C
inactive: [12] | [2] | [3]

O=C(COc1ccccc1)NCc1ccc2c(c1)OCO2
inactive: [12] | [2] | [3]

COC(=O)C1=C(C)N(Cc2ccc(Cl)cc2)C(=S)NC1c1cccc(OC)c1 (configuration not stated)
inactive: [12] | [2] | [3]

CC(NC1CCCC1)C(=O)Nc1ccccc1-c1ccccc1 (configuration not stated)
inactive: [12] | [2] | [3]

Cc1cccc(OCC(=O)NCc2ccc(F)cc2)c1
inactive: [12] | [2] | [3]

CCOc1cc(CNC)ccc1OCC(=O)NC(C)(C)C
inactive: [12] | [2] | [3]

O=C(c1ccco1)N1N=C(c2cccs2)CC1c1ccco1 (configuration not stated)
inactive: [12] | [2] | [3]

C[C@@H]1CN([C@H](C)CO)C(=O)c2ccccc2-c2ccccc2CO[C@H]1CN(C)S(=O)(=O)c1cccc(C#N)c1
inactive: [12] | [2] | [3]

CC(C)Sc1nc2ncnc(N)c2[nH]1
inactive: [12] | [2] | [3]

O=C(C[C@@H]1CC[C@H](NC(=O)Cc2ccccn2)[C@@H](CO)O1)NCCc1ccccc1
inactive: [12] | [2] | [3]

COc1ccc(NC(=O)CSc2ncnc3c2cnn3Cc2ccccc2)cc1
inactive: [12] | [2] | [3]

CC(C)CC#Cc1cnc2c(c1)C(=O)N([C@@H](C)CO)C[C@H](C)[C@H](CN(C)C(=O)c1ccc3c(c1)OCO3)O2
inactive: [12] | [2] | [3]

CC(C)Oc1cccc(C(=O)NC(=S)Nc2ccccc2N2CCOCC2)c1
inactive: [12] | [2] | [3]

Cc1ccc(C)c(NC(=O)C2(C)CCN2C(=O)C(C)C)c1 (configuration not stated)
inactive: [12] | [2] | [3]

Cc1ccccc1OCC(=O)NCc1ccccc1
inactive: [12] | [2] | [3]

CCc1ccccc1NC(=O)C1NC(=O)CC1c1ccccc1 (configuration not stated)
inactive: [12] | [2] | [3]

COc1ccc(N(C)C(=O)c2cn(CC(C)C)c(=O)c3cc(OC)c(OC)cc23)c(OC)c1
inactive: [12] | [2] | [3]

O=C(C[C@H]1CC[C@@H]2[C@H](COC[C@H](O)CN2CC2CCOCC2)O1)NCc1ccc(Cl)cc1
inactive: [12] | [2] | [3]

O=C(CN(c1ccccc1)S(=O)(=O)c1ccccc1)Nc1ccc(F)cc1
inactive: [12] | [2] | [3]

Cc1noc(C)c1NC(=O)N(C)C[C@H]1OCCCC[C@@H](C)Oc2ccc(NC(=O)NC(C)C)cc2C(=O)N([C@H](C)CO)C[C@H]1C
inactive: [12] | [2] | [3]

CCc1ccc(C(=O)NC(=S)Nc2ccccc2N2CCOCC2)cc1
inactive: [12] | [2] | [3]

CC(=O)N[C@H]1CC[C@@H](CCNC(=O)C2CCC2)O[C@H]1CO
inactive: [12] | [2] | [3]

Cc1ccccc1OCC(=O)NC(C)c1ccccc1 (configuration not stated)
inactive: [12] | [2] | [3]

CC(C)c1ccc(OCC(=O)NC(C)c2ccccc2)cc1 (configuration not stated)
inactive: [12] | [2] | [3]
